Source: PubChem
Most compounds without a hit are left out; they make up all but 3% or so of the library.
HIF-2a block = blocks HIF-2a reporter activity; 786-0 RCC cells HIF-2a reporter, luciferase luminescence, overnight; inhibition, % at 18.8 µM; 360,000 tested, 0.72% active;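 active means inhibition of the luminescence signal of 40% or more relative to plate controls, in a single-dose primary screen at 18.75 µM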
Peg3 promoter = inhibitors of Peg3 promoter | HeLa PEG-Prom luciferase reporter, luminescence, overnight | inhibition, % at 20 µM | 360,000 tested, 1.7% active;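 active means inhibition of at least 50% at 20 µM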
KKLEB cytotox = counter-screen for CF NF-kB inhibitors: cytotoxicity. AID 602141. KKLEB CF airway cells viability, ATPlite luminescence, overnight; active compounds read low; cells stimulated with P. aeruginosa culture filtrate. 360,000 tested, 0.36% active. activity change (cytotoxicity), % at 5 µM;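 active means corrected activity change at or below -50% at 5 µM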
TRPM1 prom inh = reduces MITF-dependent TRPM1 promoter luciferase signal; SK-MEL-5 TRPM1 promoter luciferase, 24 h; inhibition, % at 12.5 µM; 330,000 tested, 0.83% active;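 active means mean inhibition across replicates of 60% or more, whatever share of single replicates reaches that level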
CF NFkB inh = inhibitors of cystic fibrosis induced NF-kB | KKLEB NF-kB-GFP reporter, PAF-induced, GFP fluorescence overnight | 360,000 tested, 0.86% active | inhibition, % at 5 µM;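 active means at least 50% inhibition at 5 µM, scaled per plate between neutral and stimulator controls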;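 further: PAF is a Pseudomonas aeruginosa culture filtrate used as stimulus; plate controls were PAF-stimulated DMSO wells for no effect and unstimulated DMSO wells for full effect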
EBV LMP1 NFkB = inhibitors of Epstein-Barr LMP1-induced NF-kappaB reporter. LMP1-induced NF-kappaB luciferase reporter cells, luminescence. inhibition, % at 12.5 µM. 350,000 tested, 0.69% active; in the data active means inhibition above about 41%;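 further: 0% = neutral control wells and 100% = reference inhibitor control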
* = called active by the depositor; / = not tested or not shown; ! = repeats disagree.

SMILES	HIF-2a block	Peg3 promoter	KKLEB cytotox	TRPM1 prom inh	CF NFkB inh	EBV LMP1 NFkB
Cc1cccc(C(=O)n2c(=S)nc3cc(C)ccn32)c1	-58.1	-56.0	-30.8	6.6	-33.1	32.9
CCN(CC)C(=O)[C@H]1CC(CC(=O)NCc2cccc(C(F)(F)F)c2)C(=O)N2CCc3c([nH]c4ccc(OC)cc34)[C@]12C (stereo partly drawn)	3.6	6.5	0.5	-15.3	-1.4	-0.2
CC(C)OCCCNC(=O)C1CCC(CNS(=O)(=O)c2ccc(Cl)cc2)CC1 (stereo not drawn)	2.4	3.1	9.3	-8.1	2.0	-0.3
COc1cccc2[nH]c3ccccc3c(=O)c12	-10.7	-16.3	-9.9	-3.0	-24.2	0.4
O=C(NCc1ccccc1)C(c1ccccc1)n1c(C2CC2)nc2ccccc21 (stereo not drawn)	-277.1	/	/	/	/	/
NC(=O)CC(NC(=O)Cc1ccc(Br)cc1)c1ccc(N2CCC(Cc3ccccc3)CC2)c([N+](=O)[O-])c1 (stereo not drawn)	11.9	51.4*	-41.9	42.9	30.6	0.3
Cc1ccc(OCC(=O)c2cc(C)n(CC(F)(F)F)c2C)c([N+](=O)[O-])n1	-36.7	-13.4	6.0	4.5	3.7	-0.5
CCCCC[n+]1ccn(C2=C([O-])c3ccccc3C(=O)/C2=N\S(=O)(=O)c2ccccc2)c1	6.9	20.5	0.2	94.3*	0.6	1.2
CCCC(=O)OCCNc1cc(SCc2ccco2)c2nonc2c1[N+](=O)[O-]	6.9	-6.0	-0.3	-0.7	7.6	0.1
COc1cc(C(C)=O)ccc1OCC(=O)Nc1ccc(C)c(S(=O)(=O)N2CCCCCC2)c1	29.2	55.4*	4.1	32.5	11.4	25.7
CCOc1ccccc1-c1cc(NC)ncn1	2.9	-16.1	-1.3	/	10.1	/
Cc1ccc(NC(=O)NNS(=O)(=O)c2ccc(Br)cc2)cc1	6.1	7.9	2.1	2.3	-2.0	66.4*
Cc1ccnc(NC(=O)c2sc3ccccc3c2Cl)c1	-86.0	-75.8	-75.2*	4.5	-15.0	61.4*
COc1cccc(/C=N/NC(=O)CSCC(=O)Nc2ccccc2)c1O	-22.4	44.2	-22.5	15.4	24.9	46.6*
COc1ccc(NC(=O)CN2C(=O)C3CC=CCC3C2=O)cc1Cl (stereo not drawn)	1.1	5.9	-1.0	/	0.4	-9.7
CC(C)[C@@H]1O[C@H](CCc2ccccc2)CC2=C1C(=O)OC(C)(C)O2	16.1	/	/	/	/	/
Cc1nnc(NC(=O)CSc2nnc(Cc3cccn3C)n2CCc2ccccc2)s1	-7.3	4.1	-6.7	-13.5	-11.6	65.8*
COc1cccc(C(=O)N2CCN(c3ccccn3)CC2)c1	12.7	9.6	0.5	-5.2	13.4	48.5*
Cc1cc(C)c(C(=O)COc2cccnc2[N+](=O)[O-])cc1C	-8.1	30.6	-1.6	18.4	18.7	-3.2
CCN(CC)CCCNc1nc2ccccc2[nH]1	5.1	-11.5	15.9	3.1	-25.7	-2.9
Nc1c(Cl)c(Cl)nc(C(=O)OCC(=O)N2CCCC2=O)c1Cl	9.7	7.8	4.3	6.7	19.0	-7.0
O=C(/C=C/c1ccncc1)c1ccc2c(c1)OCCO2	3.1	105.0*	-15.7	-2.0	10.2	9.3
COc1cccc(OC)c1C(=O)NCCSC1CCCCC1	23.8	13.1	2.2	-11.4	9.0	58.9*
O=C(NCCCN1CCCCC1)c1ccc2c(c1)NC(=O)c1ccccc1S2	12.9	-17.2	-6.6	-14.3	3.9	57.2*
c1cc(-c2cc3c(o2)CCCC3OCCN2CCOCC2)cs1 (stereo not drawn)	0.2	/	/	/	/	/
Cc1cccc2sc(NNC(=O)c3cc(-c4cccs4)nc4ccccc34)nc12	5.9	55.8*	-11.6	30.2	33.2	15.0
CCOC1=CC2=C(C(=O)C(Cl)=CC2=O)[C@@H]2CN(S(=O)(=O)c3ccc(C)cc3)[C@@H](c3ccccc3)[C@H]12	57.2*	48.8	-16.1	/	-15.5	/
CC(C)CNc1ncnc2c1ncn2[C@H]1CN(Cc2ccco2)C[C@@H](CO)O1	6.5	16.6	13.3	/	-14.8	/
COc1ccc2cc3cc(C(=O)NCCc4ccc(OC)c(OC)c4)oc3nc2c1	24.0	53.4*	-3.6	65.1*	2.9	31.9
